According to PubChem BioAssay (NCI):
This is part of a sample that, as a whole, favours compounds with a hit. Of some 83,000 tested, about 20% had one in any assay.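 How to read the values: 0–100, growth inhibition (40 = 60% inhibited); 0, no net growth; -100 to 0, cell death (-40 = 40% of starting cells died; -100 = all dead).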 Unmarked numbers belong to inactive results. The source made the active and inactive calls.

test system: MDA-MB-435 melanoma; test: NCI-60 one-dose screen, 48 h (100 = growth as untreated, 0 = no growth, -100 = all killed); details: 10 µM unless noted
Method: Growth inhibition of the MDA-MB-435 human Melanoma tumor cell line is measured as a screen for anti-cancer activity. Cells are grown in 96 well plates and exposed to the test compound for 48 hours. Compounds are tested at a single concentration, which is 10^-5 M for most compounds. The reported endpoint is percent growth (GI% or GIPRCNT), where numbers from 0 - 100% represent growth inhibition, and numbers from -100% - 0 represent cell death. For example, a value of 40 represents 60% growth inhibition. A value of 0 means no net growth occurred over the course of the experiment. A value of -40 indicates 40% of cells at the beginning of the experiment died by the end of the experiment. A value of -100 means all cells are dead at the end of the experiment.
NCI-60 Human Tumor Cell Lines Screen was performed using the standard one-dose NCI protocol, which is described in more detail at https://dtp.cancer.gov/discovery_development/nci-60/default.htm.
Compounds with GIPRCNT values below 10 were considered active. Activity score was based on GIPRCNT using the following formula: […]
Score is 0 for GIPRCNT values of 100 or above, 50 for GIPRCNT values of 0, and 100 for GIPRCNT values of -100.

Structure (SMILES) | growth
COc1cc(CN(c2ccc(Cl)cc2)C2OC(=O)c3ccccc32)cc(OC)c1OC (stereo not given) | -45% (active)
COc1cc(NC(C)CCCN2C(=O)c3ccccc3C2=O)c2nccc(C)c2c1OC (stereo not given) | 104%
CC(C)(C)NC(C1=CC(C)(C)c2ccccc2C1=O)c1ccccc1 (stereo not given) | -25.4% (active)
Cc1ccc(-c2cn3cc([N+](=O)[O-])ccc3n2)cc1 | 70.8%
COc1ccc(/C=C/C(=O)c2ccc(-n3cc(CN4CCN(c5cc6c(cc5F)c(=O)c(C(=O)O)cn6C5CC5)CC4)nn3)cc2)cc1OC | 5.4% (active)
Nc1nccc(=S)[nH]1 | 110%
C/C(=N\N=C1/SCC(=O)N1c1ccccc1)c1ccco1 | 88.6%
O=C(Nc1ccc(-n2ccc3c(NC(=O)c4ccccc4)nccc32)cc1)c1ccc(Cl)c(C(F)(F)F)c1 | 11.6%
c1coc(CSc2ncnc3nc[nH]c23)c1 | 116%
O=C(Nc1ccc(-n2ccc3c(NC(=O)c4ccccc4)ncnc32)cc1)c1ccc(Cl)c(C(F)(F)F)c1 | 18.2%
O=C(Nc1ccc(-n2cc(-c3ccncc3)c(-c3ccc(O)c(Cl)c3)n2)cc1)c1cc(C(F)(F)F)cc(C(F)(F)F)c1 | 45.9%
Cc1cccc(NC(=O)CCc2ccc(N3C(N)=NC(N)=NC3(C)C)cc2)c1 | 25.9%
O=C(/C=C/c1ccco1)c1cccc(Nc2nc(Nc3ccccc3)nc(Nc3ccccc3)n2)c1 | 102%
COC(OC)C1(c2ccccc2)NC(=O)NC1=O (stereo not given) | 111%
CCc1c(C)c2cc(-n3c(-c4ccc(OC)cc4)csc3=N)c(O)c(C)c2oc1=O | 0.357% (active)
Cc1ccccc1C[P+](c1ccccc1)(c1ccccc1)c1ccccc1 | 14.6%
COc1ccccc1S(=O)(=O)Nc1ccc2c3c(cc(-c4ccoc4)nc13)C(=O)N2C | 32.8%
COc1ccc(-c2nnc(SCC(=O)N3CCN(c4cc5c(cc4F)c(=O)c(C(=O)O)cn5C4CC4)CC3)o2)cc1OC | 100%
C=C1C(=O)O[C@H]2[C@H]1CC/C(COC(=O)c1ccc(Cl)nc1)=C\CC[C@@]1(C)O[C@@H]21 | 14.6%
C#C[C@@]1(O)[C@@H](CO)O[C@@H](n2cc(Br)c3c(Cl)ccnc32)[C@@H]1O | 56.7%

Structure (SMILES) | growth
COc1cc(-c2nc3ccccc3s2)ccc1OCc1nc2n(n1)S(=O)(=O)c1ccccc1N2C | 90%
O=C(Nc1ccccc1Cl)c1c[nH]c(=O)c(-c2ccc(N3CCCOC4(CC4)C3)cc2)c1 | 56.4%
C[C@]12CC[C@@H]3c4ccc(O)c(N)c4CC[C@H]3[C@@H]1CC[C@@H]2O | 108%
O=C(N/N=C1\SCC(=O)N1c1ccccc1)c1cc(-c2cc3ccccc3o2)nn1-c1ccccc1 | 102%
CS(=O)(=O)Nc1cccc(-c2ccc3ncnc(Nc4ccc(F)c(Cl)c4)c3c2)c1 | 38.7%
CCOc1ccc(-n2c(-c3cc(OC)c(OC)c(OC)c3)nnc2-c2ccc(OC)cc2N)cc1 | 81.3%
Cc1ccc(-c2nc3c(N=Nc4ccc(S(N)(=O)=O)cc4)c(N)nn3c(N)c2C#N)cc1 | 52.3%
COc1ccc(-c2nn(-c3ccc(NC(=O)c4ccc(Cl)c(C(F)(F)F)c4)cc3)cc2-c2ccncc2)cc1Cl | 23.2%
CCOC(=O)C1=C(N)Oc2cc(OC)ccc2C1c1ccc(F)c(F)c1 (stereo not given) | -15.8% (active)
Cc1ccc2c(C3C(C#N)=C(N)Oc4cc5ccccc5cc43)cc(=O)oc2c1 (stereo not given) | -48.2% (active)
CCn1c(SCC(=O)c2ccc(Br)cc2)nnc1-c1cc2c([nH]c3ccccc32)c(-c2cccc(O)c2)n1 | 31.3%
Oc1ccccc1/C=N/c1ccccn1 | 122%
CCc1c(C)c2cc3c(c(C)c2oc1=O)OCC(=O)N3 | 74.5%
CCCOC(=O)c1ccc([N+](=O)[O-])o1 | 107%
O=c1c(-c2ccc3c(c2)OCO3)coc2c(CO)c(O)ccc12 | 49.9%
O=S(=O)(CCN1CCOCC1)Nc1cncc(-c2ccc3ncnc(Nc4ccc(F)c(Cl)c4)c3c2)c1 | 87.2%
Cc1cccc(NCS(=O)(=O)O)c1 | 108%
COc1ccc(/C=C/C(=O)/C=C(/C=C/c2ccc(OC)c(OC)c2OC)OB(F)F)c(OC)c1OC | 0.716% (active)
COC(=O)c1oc2c(C(C)=O)c(OCCN3CCCCC3)ccc2c1C | 80.8%
Cc1cc(SCc2ccc(Cl)cc2Cl)nc(SCc2ccc(Cl)cc2Cl)n1 | 97.2%
